Compounds with a hit are over-represented: about 13% of the library has one in this group of screens.
HCV inhibitor: blocks hepatitis C virus. Huh7.5.1 HCVcc-Cre infection, luciferase reporter, 44 h. AID 651820. 3.4% of 340,000 active. Potency, µM (top dose mostly 41.8 µM), usual class: inhibitors; active means well fitted inhibition curve with a large enough effect; inconclusive means small, poorly fitted or top-dose-only effect, or another doubt; inactive means no such curve, though single readings can be large or run the other way
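HCVcc-Cre virus at an moi near 0.5 was added right after compound to cells cultured 4 h from seeding (1,000 cells/well). Luciferase activity was determined 44 h later, 15 min after substrate addition at RT.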
FMDV antiviral: antivirals against foot and mouth disease virus | FMDV antiviral cell-based qHTS | Potency, µM (highest dose often 57.9 µM), hits mostly inhibitors | 1.2% of 410,000 active; calls by dose curve; tested in HEK293T cells; further: read-out not given here; nearly all actives have a fitted effect of over 45% in size
CHX counter: counter-screen for Shiga toxin inhibitors: cycloheximide protein synthesis inhibition. AID 2314. cell reporter, cycloheximide protein synthesis inhibition counterscreen. max response, %. 12% of 300,000 active; in the data active means max response mostly above about 13%, no sharp cut-off; inactive means mostly below about 14%; further: read at 38.3 µM for the half of the compounds with a filed dose
Shiga toxin inh: blocks Shiga toxin action in Vero cells. Vero cells, Shiga toxin protein synthesis inhibition reporter. 9.2% of 290,000 active. inhibition, % at 38.7 µM; in the data active means inhibition mostly above about 28%, no sharp cut-off; inactive means mostly below about 43%
Marburg entry inh: Marburg virus entry inhibition. 1.8% of 300,000 active. AID 540276. Potency, µM (top dose mostly 37.8 µM), usual class: inhibitors. Marburg virus pseudotyped entry inhibition, cell reporter; calls by dose curve; tested in HEK293 cells
LASV entry inh: Lassa virus entry inhibition | 1.2% of 300,000 active | Lassa virus pseudotype entry inhibition, cell reporter | Potency, µM (highest dose often 37.9 µM), usual class: inhibitors | AID 540256; calls by dose curve; tested in HEK293 cells; further: nearly all actives have a fitted effect of over 50% in size
Numbers stand for hits; [ ] = remark or other dose.

O=C(Nc1ccc(NC(=O)C2CC2)nc1)c1cccs1 was read as HCV inhibitor inactive, FMDV antiviral inactive, CHX counter 30.2, Shiga toxin inh 60.3, Marburg entry inh inactive and LASV entry inh inactive.
O=C1CC(c2cc(-c3ccccc3)no2)C1 was read as HCV inhibitor inactive, FMDV antiviral inactive, CHX counter 39 and Shiga toxin inh 42.
Screening C[C@]12c3[nH]c4ccccc4c3CCN1C(=O)C(CC(=O)NCc1ccco1)C[C@@H]2C(=O)N1CCOCC1 (stereo partly specified) returned HCV inhibitor inactive and FMDV antiviral inactive.
Screening O=C(/C=C\c1ccc2c(c1)OCO2)c1ccc(F)cc1 returned Marburg entry inh inactive.
COc1ccc(CCc2nnc(CCC(=O)N(C)Cc3ccnc4ccccc34)o2)cc1 was read as HCV inhibitor inconclusive, FMDV antiviral inconclusive, CHX counter 30, Shiga toxin inh 23, Marburg entry inh inconclusive and LASV entry inh 13µM.
`CSc1ccccc1NC(=O)c1ccc(CN2CCOCC2)cc1` gave HCV inhibitor inactive, FMDV antiviral inactive, CHX counter 12.9, Shiga toxin inh 51.9, Marburg entry inh inconclusive and LASV entry inh inactive.
Screening COCCN1C(=O)c2cc(C(=O)Nc3ccc(C)c(F)c3)ccc2C1Nc1ccc(C)c(F)c1 (stereo unspecified) returned HCV inhibitor inactive[8.37 µM], FMDV antiviral inactive, CHX counter 32, Shiga toxin inh 94, Marburg entry inh inactive and LASV entry inh inactive.
CCOC(=O)c1ccc(NC(=O)COc2ccccc2CNC2CCCC2)cc1 was read as HCV inhibitor inactive, FMDV antiviral inactive, CHX counter inactive, Shiga toxin inh inactive, Marburg entry inh 8.9µM and LASV entry inh inconclusive.
Screening c1cc(CN2CCCCC2)cc(OCCCNc2nc3ccccc3s2)c1 returned HCV inhibitor inconclusive, FMDV antiviral inactive, Marburg entry inh 11.6µM and LASV entry inh 16.4µM.
`COc1cccc(N/C=C/C(=O)c2ccc(OC)c(OC)c2)c1` gave HCV inhibitor inconclusive, FMDV antiviral inactive, CHX counter 27 and Shiga toxin inh 46.
Screening CC1(c2ccc(OC(F)F)cc2)NC(=O)N(CC(=O)Nc2ccc(OC(F)F)cc2)C1=O (stereo unspecified) returned HCV inhibitor inconclusive, FMDV antiviral inactive, CHX counter inactive, Shiga toxin inh inactive, Marburg entry inh inactive and LASV entry inh inactive.
For Oc1ccc(-c2csc(Nc3ncccn3)n2)c(O)c1 the results were HCV inhibitor inactive, FMDV antiviral inactive, CHX counter 59, Shiga toxin inh 88, Marburg entry inh inactive and LASV entry inh inactive.
Screening Cc1ccc(NC(=O)c2ccccc2NC(=O)c2cccnc2)cc1 returned HCV inhibitor inconclusive, FMDV antiviral inactive, CHX counter inactive, Shiga toxin inh inactive, Marburg entry inh inactive and LASV entry inh inactive.
Screening COc1ccc(C2(c3ccc(OC)cc3)NC(=O)N(CC(=O)Nc3ccc(OC(F)F)cc3)C2=O)cc1 returned HCV inhibitor 12.6µM, FMDV antiviral inconclusive, CHX counter inactive, Shiga toxin inh inactive, Marburg entry inh inconclusive and LASV entry inh inconclusive.
For CCOC(=O)N1CCN(C(=O)CCSc2ccc(Cl)cc2)CC1 the results were HCV inhibitor inactive, FMDV antiviral inactive, CHX counter inactive, Shiga toxin inh inactive, Marburg entry inh inconclusive and LASV entry inh inconclusive.
CCNC(=O)Cc1c(OC)ccc2cc(Br)ccc12 was read as HCV inhibitor inactive, FMDV antiviral inactive, CHX counter inactive and Shiga toxin inh inactive.
For Cc1ccc(S(=O)(=O)c2cn(CC(=O)Nc3ccccc3C)c3cc4c(cc3c2=O)OCO4)cc1 the results were FMDV antiviral inactive, Marburg entry inh inconclusive and LASV entry inh inactive.
For COc1cccc(NC(=O)Nc2cccn(Cc3ccccc3)c2=O)c1 the results were HCV inhibitor inconclusive, FMDV antiviral inactive, CHX counter inactive, Shiga toxin inh inactive, Marburg entry inh inconclusive and LASV entry inh inactive.
For COc1cccc2c1C(=O)c1c(O)c3c(c(O)c1C2=O)C[C@](O)(C(C)=O)C[C@H]3O[C@@H]1C[C@@H](N)[C@@H](O)[C@@H](C)O1 the results were HCV inhibitor 8.91µM and FMDV antiviral inactive.
Cc1ccccc1NC(=O)c1onc2c1CCCC2 was read as HCV inhibitor inactive, FMDV antiviral inactive, CHX counter 49, Shiga toxin inh 123, Marburg entry inh inactive and LASV entry inh inconclusive.
For S=P(N1CCOCC1)(N1CC1)N1CC1 the results were HCV inhibitor inactive, FMDV antiviral inactive, Marburg entry inh inconclusive and LASV entry inh inactive.
For Cc1cccc(OCCn2c(CCCO)nc3ccccc32)c1 the results were HCV inhibitor inactive, FMDV antiviral inactive, CHX counter inactive, Shiga toxin inh inactive, Marburg entry inh inactive and LASV entry inh inactive.
CCCC(=O)N1CCN(c2nc(CC(C)C)c3c(c2C#N)CCC3)CC1 was read as HCV inhibitor inconclusive, FMDV antiviral inconclusive, CHX counter inactive, Shiga toxin inh inactive, Marburg entry inh inconclusive and LASV entry inh 13µM.
O=C(/C=C/Nc1ccccc1O)c1ccco1 was read as HCV inhibitor inactive, FMDV antiviral inactive, CHX counter 38, Shiga toxin inh 63, Marburg entry inh inactive and LASV entry inh inactive.
For COc1ccc2cc3cc(C(=O)N4CCCC(C)C4)oc3nc2c1 (stereo unspecified) the results were HCV inhibitor inactive, FMDV antiviral inactive, CHX counter 38 and Shiga toxin inh 82.
For O=c1c2ccccc2nc(SCc2cn3ccsc3n2)n1-c1ccccc1 the results were HCV inhibitor inactive, FMDV antiviral inconclusive, CHX counter inactive, Shiga toxin inh inactive, Marburg entry inh inactive and LASV entry inh inconclusive.
`CCOc1ccc(N=C2NC(=O)S/C2=C\c2ccc(N(C)C)cc2)cc1` gave HCV inhibitor inconclusive, FMDV antiviral inactive, CHX counter 22, Shiga toxin inh 59, Marburg entry inh inactive and LASV entry inh inactive.
`COc1cc(OC)c(OC)cc1/C=N/NC(=O)c1cc(-c2cccn2C)n[nH]1` gave HCV inhibitor inactive, FMDV antiviral inactive, CHX counter inactive, Shiga toxin inh inactive, Marburg entry inh inactive and LASV entry inh inactive.
Nc1nc(-c2ccccc2)nc(-c2ccccc2O)n1 was read as HCV inhibitor inconclusive, FMDV antiviral inactive, Marburg entry inh inactive and LASV entry inh inactive.
Screening Cc1nc2ccccc2c2oc(C(=O)Nc3ccc4c(c3)OCCO4)cc12 returned HCV inhibitor 12.6µM, FMDV antiviral inactive, CHX counter inactive and Shiga toxin inh inactive.
Screening NCCNS(=O)(=O)c1cccc2c(Cl)cccc12 returned FMDV antiviral inactive, CHX counter inactive, Shiga toxin inh inactive, Marburg entry inh 11µM and LASV entry inh inactive.
`CCOC(=O)c1c(C)n(C)c2ccc(OCCN(C)C)cc12` gave HCV inhibitor inactive, FMDV antiviral inactive, CHX counter inactive, Shiga toxin inh inactive, Marburg entry inh inactive and LASV entry inh inactive.
O=C(NCCc1ccccc1)C1CCN(Cc2cccc3ccccc23)CC1 was read as HCV inhibitor inactive, FMDV antiviral inactive, CHX counter inactive, Shiga toxin inh inactive, Marburg entry inh inconclusive and LASV entry inh inactive.
Screening O=C(CC1CCCCC1)Nc1nc2ccccc2s1 returned HCV inhibitor inactive, FMDV antiviral inactive, CHX counter 32.8, Shiga toxin inh 58.6, Marburg entry inh inactive and LASV entry inh inconclusive.
Screening Clc1ccc(SCc2cc(-c3ccccc3)no2)cc1 returned HCV inhibitor inactive, FMDV antiviral inactive, CHX counter inactive, Shiga toxin inh inactive, Marburg entry inh inactive and LASV entry inh inactive.
`O=C(NCc1nnc(SCC(=O)N2CCCC2)o1)c1ccc(F)cc1` gave HCV inhibitor inactive, FMDV antiviral inactive, CHX counter inactive, Shiga toxin inh inactive, Marburg entry inh inactive and LASV entry inh inactive.
For CC(=C/C(=O)O)/C=C/c1ccc([N+](=O)[O-])cc1 the results were HCV inhibitor inactive, FMDV antiviral inactive, CHX counter inactive, Shiga toxin inh inactive, Marburg entry inh inconclusive and LASV entry inh inactive.

Screening results (PubChem BioAssay)
